Measurements reported in PubChem BioAssay.
Values joined by “and” are separate entries in the source; they are usually repeats but may differ in a detail not shown here. Equal values may be shown once. Inconclusive results are not listed. Active and inactive are the calls of the source. Unless noted, the limit is not given here; nearly all actives have AC50 up to about 26 µM.

Tests used:
[1] = viability loss in pontine glioma line – cell-based, SU-DIPG-XVII, MIPE5.0, CellTiter-Glo, qHTS, dose response (AID 1347060); conditions: CellTiter-Glo ATP luminescence;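 as to AC50: cells exposed to compound for 48 hours before viability readout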
[2] = viability loss in pontine glioma line – cell-based, SU-DIPG-XIII, MIPE4.0, CellTiter-Glo, qHTS, dose response (AID 1347061; cut-off not given, nearly all actives have AC50 up to about 37 µM;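 also: cells exposed to compound for 48 hours before readout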); conditions: CellTiter-Glo ATP luminescence
[3] = viability loss in pontine glioma line – cell-based, JHH-DIPG-1, MIPE4.0, CellTiter-Glo, qHTS, dose response (AID 1347062; cut-off not given, nearly all actives have AC50 up to about 27 µM); conditions: JHH-DIPG-1 viability, CellTiter-Glo ATP luminescence
[4] = viability loss in pontine glioma line – cell-based, SU-DIPG-IV, MIPE4.0, CellTiter-Glo, qHTS, dose response (AID 1347063; cut-off not given, nearly all actives have AC50 up to about 30 µM;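 also: compound exposure lasted 48 hours before the viability readout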); conditions: CellTiter-Glo ATP luminescence
[5] = viability loss in pontine glioma line – cell-based, SU-DIPG-XIII, MIPE5.0, CellTiter-Glo, qHTS, dose response (AID 1347064; cut-off not given, nearly all actives have AC50 up to about 23 µM;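 as to AC50: cells exposed to compound for 48 hours before the viability read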); conditions: CellTiter-Glo ATP luminescence
[6] = viability loss in pontine glioma line – cell-based, SU-DIPG-XXV, MIPE5.0, CellTiter-Glo, qHTS, dose response (AID 1347065); conditions: CellTiter-Glo ATP luminescence;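 also: cells exposed to compound for 48 hours before ATP readout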
[7] = growth inhibition of DIPG cells – cell-based, MIPE4.0 library, CellTiter-Glo luminescence, qHTS (AID 1347066; cut-off not given, nearly all actives have AC50 up to about 30 µM;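 also: cells exposed to compound for 48 hours before readout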); conditions: SU-DIPG-VI viability, CellTiter-Glo ATP luminescence
[8] = JHH-DIPG-1 glioma cell viability, MIPE5.0 library, CellTiter-Glo luminescence, qHTS (AID 1347067); conditions: JHH-DIPG-1 glioma viability, CellTiter-Glo ATP luminescence;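 also: cells exposed to compound for 48 hours before readout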
[9] = growth inhibition of DIPG cells – cell-based, MIPE5.0 library, qHTS (AID 1347068; cut-off not given, nearly all actives have IC50 up to about 30 µM;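 as to IC50: cells exposed to compound for 48 hours before viability readout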); conditions: SU-DIPG-XXV viability
[10] = viability loss with induced miR-34 in A549 – imaging, A549 dox-inducible miR-34, nuclei and caspase counts, primary screen (AID 1347080;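 active = compounds whose cell count with miR-34 switched on is under 0.7 times the count with it off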); conditions: A549 miR-34 inducible, Hoechst nuclei count, 48 h
[11] = compounds altering HSF1 focus formation in cells – imaging, Selleck Cancer Library (AID 1347162; in the data active = plate-normalised HSF1 focus index below about 0.46); conditions: human cells, HSF1 nuclear foci imaging, at 10 µM; SSMD: measured here: HSF1 foci SSMD mean; cell count: measured here: cell number; plate-normalised HSF1 focus index: stronger effect = lower value
[12] = MELAS cybrid and Rieske KO viability enhancers – cell-based, MELAS cybrids, Rieske KO mouse fibroblasts, CellTiter-Glo, primary screen (AID 1508586;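 active = mean z-score across replicates of 1.96 or higher in either the MELAS or the Rieske mutant cell line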;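 also: z relative to plate mean and SD of compound and empty wells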); conditions: low glucose
[13] = P. berghei load reduction in hepatocytes – cell-based, HepG2, luciferase luminescence, HepG2 viability, primary screen (AID 624349; in the data active = parasite load remaining mostly below about 12%, no sharp cut-off; inactive = mostly above about 10%;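 also: 100% = mean of DMSO negative control wells on the same plate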); conditions: P. berghei liver stage in HepG2, luciferase luminescence, concentration not given here; parasite load remaining: stronger effect = lower value; viability: measured here: HepG2 viability without parasites
[14] = stronger effect = lower value, cell number ratio, induced over uninduced
[15] = measured here: relative caspase fold change +Dox/-Dox
[16] = measured here: total cells with miR-34 induction, stronger effect = lower value
[17] = measured here: total cells without miR-34 induction
[18] = MELAS cybrid survival, CellTiter-Glo 48 h, stronger effect = higher value
[19] = Rieske KO mouse fibroblast survival, CellTiter-Glo 72 h

O=C(Oc1ccc([N+](=O)[O-])cc1)N1CCC(C(O)(c2ccc3c(c2)OCO3)c2ccc3c(c2)OCO3)CC1
outcome [1]: inactive | outcome [2]: inactive | outcome [3]: inactive | outcome [4]: inactive | outcome [5]: inactive | outcome [6]: inactive | outcome [7]: inactive | outcome [8]: inactive | outcome [9]: inactive | fold change [10, 14]: 1.03 (inactive) and 0.881 (inactive) | fold change [10, 15]: 1.13 and 1 | cell count [10, 16]: 6030 and 8340 | cell count [10, 17]: 5850 and 9460 | SSMD [11]: 3.32 | cell count [11]: 6730 | plate-normalised HSF1 focus index [11]: 1.2 (inactive) | z-score [12, 18]: -0.115 (inactive) | z-score [12, 19]: -0.259

Cn1c(/C=C/CO)c(CO)c2c1C(=O)C=C(N1CC1)C2=O
outcome [1]: inactive | outcome [6]: inactive | outcome [9]: inactive

O=S(=O)(F)Cc1ccccc1
outcome [1]: inactive | outcome [3]: inactive | outcome [4]: inactive | outcome [5]: inactive | outcome [6]: inactive | outcome [7]: inactive | outcome [8]: inactive | outcome [9]: inactive | fold change [10, 14]: 0.924 (inactive) | fold change [10, 15]: 0.551 | cell count [10, 16]: 9940 | cell count [10, 17]: 10800 | z-score [12, 18]: -0.358 (inactive) | z-score [12, 19]: 0.553

CN[C@@H]1C[C@H]2O[C@@](C)([C@@H]1OC)n1c3ccccc3c3c4c(c5c6ccccc6n2c5c31)C(=O)NC4
AC50 [1]: 0.118 µM (active) | AC50 [5]: 0.263 µM (active) | AC50 [6]: 0.209 µM (active) | AC50 [8]: 0.209 µM (active) | IC50 [9]: 0.833 µM (active) | fold change [10, 14]: 1.19 (inactive) | fold change [10, 15]: 0.478 | cell count [10, 16]: 874 | cell count [10, 17]: 732

COc1ccc(N(C(=O)Oc2c(C)cccc2C)c2ccnc(Nc3ccc(N4CCN(C)CC4)cc3)n2)c(OC)c1
AC50 [1]: 10.5 µM (active) | AC50 [5]: 14.8 µM (active) | AC50 [6]: 10.5 µM (active) | outcome [7]: inactive | AC50 [8]: 16.6 µM (active) | IC50 [9]: 20.9 µM (active) | fold change [10, 14]: 0.826 (inactive) | fold change [10, 15]: 0.474 | cell count [10, 16]: 5990 | cell count [10, 17]: 7250 | z-score [12, 18]: 0.0994 (inactive) | z-score [12, 19]: -1.32

Cc1[nH]ncc1-c1cc2nc([C@@H]3CC4CCN3CC4)[nH]c(=O)c2s1
AC50 [1]: 18.6 µM (active) | AC50 [6]: 16.6 µM (active) | AC50 [8]: 14.8 µM (active) | IC50 [9]: 23.5 µM (active)

NC(=O)[C@@H](CC1CC1)[C@@H](CCC(F)(F)F)C(=O)N[C@H]1N=C(c2ccccc2)c2cccc(F)c2NC1=O
outcome [1]: inactive | outcome [5]: inactive | outcome [6]: inactive | outcome [9]: inactive

Cn1c(CCCCCCC(=O)NO)nc2cc(N(CCCl)CCCl)ccc21
AC50 [1]: 9.34 µM (active) | AC50 [8]: 9.34 µM (active) | outcome [9]: inactive

COC(=O)[C@@]12OC[C@]34[C@H]([C@@H](O)[C@@H]1O)[C@@]1(C)CC(=O)C(O)=C(C)[C@@H]1C[C@H]3OC(=O)[C@H](OC(=O)/C=C(\C)C(C)C)[C@@H]24
AC50 [1]: 0.0295 µM (active) | AC50 [5]: 0.059 µM (active) | AC50 [6]: 0.0105 µM (active) | AC50 [8]: 0.0525 µM (active) | IC50 [9]: 5.9 µM (active)

CC(C)(C)c1cc(C=C(C#N)C#N)cc(Br)c1O
parasite load remaining [13]: 43.4% (inactive) | viability [13]: 165% | AC50 [1]: 20.9 µM (active) | AC50 [5]: 18.6 µM (active) | AC50 [6]: 23.5 µM (active) | AC50 [8]: 18.6 µM (active) | outcome [9]: inactive | fold change ([10]; stronger effect = lower value): 0.886 (inactive) | fold change [10, 15]: 1.14 | cell count [10, 16]: 7700 | cell count [10, 17]: 8690 | z-score [12, 18]: -0.608 (inactive) | z-score [12, 19]: -0.108
